Source: PubChem BioAssay AID641 (Vanderbilt High Throughput Screening Facility, 2007)
Screen size: about 58,000 compounds; about 3,400 (5.9%) were called active.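 Rule for the calls: active = luminescence count or its row- and column-corrected plate score outside the 99.7% band of the plate's sample wells, on either side; inactive = the rest.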 Shown is part of a subset that was picked to be rich in actives.

The compounds below were run against D(1A) dopamine receptor (Homo sapiens) (UniProt P21728) (assay: D1 CRE-luciferase signal change, two-sided – cell-based, HEK293 D1, dopamine EC30, D1 allosteric modulator project, primary screen (AID 641)). Details: dopamine EC30 potentiation, at 10 µM, actives deviate in either direction.
Chain of D(1A) dopamine receptor (Homo sapiens) (P21728 whole entry, looked up): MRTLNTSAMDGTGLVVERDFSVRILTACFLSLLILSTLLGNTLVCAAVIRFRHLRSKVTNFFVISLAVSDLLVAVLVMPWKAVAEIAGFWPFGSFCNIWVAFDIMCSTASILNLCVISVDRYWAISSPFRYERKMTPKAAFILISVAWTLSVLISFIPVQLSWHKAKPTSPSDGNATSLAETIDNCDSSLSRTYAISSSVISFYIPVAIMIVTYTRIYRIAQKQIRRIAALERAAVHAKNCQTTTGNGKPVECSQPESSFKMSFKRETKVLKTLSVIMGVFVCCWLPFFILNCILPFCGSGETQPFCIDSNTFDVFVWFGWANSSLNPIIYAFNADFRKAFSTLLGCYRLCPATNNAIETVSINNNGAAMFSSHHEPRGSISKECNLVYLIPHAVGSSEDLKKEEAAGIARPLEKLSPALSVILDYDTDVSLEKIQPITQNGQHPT
With COc1cccc(N2C(=O)C3CCCN3C2c2ccc(F)cc2)c1 (stereo unspecified) the B-score was 0.0389 (inactive). With Cc1ccc(C(=O)Nc2nnc(-c3ccncc3)s2)o1 the B-score was -0.406 (inactive). For N#Cc1c2c(c(N3CCN(CCO)CC3)n3c1nc1ccccc13)CCCC2, the B-score was 4.34 (active). CCOC(=O)Cn1c(=O)oc2cc(S(=O)(=O)N(C)Cc3ccco3)ccc21 was tested, and the B-score was 0.239 (inactive). For COc1ccc(-c2noc(COc3ccc(Cl)c(C)c3)n2)cc1, the B-score was -0.505 (inactive). In the case of Cc1nc(-c2ccc(NC(=O)c3cccs3)cc2)cs1, the B-score is reported as -5.86 (active). CC1Oc2ccccc2N(Cc2cccnc2)C1=O (stereo unspecified) was tested, and the B-score was 6.15 (active). With CCCOC(=O)Nc1sc2c(c1C(=O)OCC)CCC2 the B-score was -0.0171 (inactive). COc1ccccc1NC1=NC2(CCCC2)N=C(N)N1 was tested, and the B-score was -3.14 (active). With COC(=O)c1nc(NC(=O)c2ccc(Cl)cc2)n[nH]1 the B-score was -0.0452 (inactive). COc1ccc(OC)c(NC(=O)Cn2c(=O)oc3ccccc32)c1 was tested, and the B-score was 0.945 (inactive). With O=C(CN1C(=O)CSc2ncccc21)N1CCOCC1 the B-score was -0.0289 (inactive). CC(=O)Nc1ccc(-c2nn3c(C)nnc3s2)cc1C was tested, and the B-score was 0.141 (inactive). In the case of Fc1cc(F)c2nc(N3CCOCC3)sc2c1, the B-score is reported as 0.966 (inactive). For Cn1cc(S(=O)(=O)N2CCC(Cc3ccccc3)CC2)c(=O)n(C)c1=O, the B-score was 0.229 (inactive). COc1ccc(CCNC(=O)C2CCCN(Cc3nc(-c4cccc(Cl)c4)oc3C)C2)cc1OC (stereo unspecified) was tested, and the B-score was 0.204 (inactive). For CC1CCCN(C(=O)c2ccc3c(c2)C(=O)N(CCC2=CCCCC2)C3=O)C1 (stereo unspecified), the B-score was -0.192 (inactive). For CCOc1ccc2[nH]c(=O)c(C(c3nnnn3CCOC)N3CCOCC3)cc2c1 (stereo unspecified), the B-score was 10.2 (active). CCC(=O)c1cc2c(cc1NC(=O)c1cccs1)OCCO2 was tested, and the B-score was 1.41 (inactive). COCCN(CC(=O)Nc1ccccc1C)S(=O)(=O)c1ccc(S(=O)(=O)N2CCCC2)cc1 was tested, and the B-score was 0.0335 (inactive). In the case of CN1C(=O)CC(N2CCN(c3ccccn3)CC2)C1=O (stereo unspecified), the B-score is reported as -0.0528 (inactive). In the case of CC(=O)NS(=O)(=O)c1ccccc1, the B-score is reported as 0.0902 (inactive). In the case of CCOC(=O)c1cnc(-n2nc(C)cc2C)nc1Nc1cccc(C(C)=O)c1, the B-score is reported as 0.96 (inactive). c1ccc(CSc2nnc(-c3ccco3)c(-c3ccco3)n2)cc1 was tested, and the B-score was 0.706 (inactive). CCOc1cc(C(=O)N2CCc3cc(OC)c(OC)cc3C2)ccc1OC(F)F was tested, and the B-score was 15.1 (active). In the case of O=C(NCc1ccccn1)c1cc2ccccc2oc1=O, the B-score is reported as 0.0147 (inactive). For O=C(c1ccco1)N(Cc1nc2ccccc2c(=O)[nH]1)C1CCCC1, the B-score was -0.0551 (inactive). With CCCCCn1c(SCCC(C)C)nc2c1c(=O)[nH]c(=O)n2C the B-score was 0.151 (inactive). COc1ccc(NC(=O)CN(C)S(=O)(=O)c2ccccc2)cc1OC was tested, and the B-score was -0.205 (inactive). In the case of CN1CCN(CC(O)COCc2ccc3c(c2)OCO3)CC1 (stereo unspecified), the B-score is reported as 3.63 (active). With CN=C1SC(C(=O)O)CC(=O)N1C (stereo unspecified) the B-score was -0.346 (inactive). In the case of O=C(Nc1ccc2c(c1)OCCO2)c1ccncc1, the B-score is reported as -1.34 (inactive). In the case of Cc1ccc(-n2ncc3c(N4CCN(c5ccc(F)cc5)CC4)ncnc32)c(C)c1, the B-score is reported as -2.95 (active). In the case of CC1(C)CC(=O)NC=C(c2ccccc2)C1, the B-score is reported as -0.105 (inactive). In the case of CNC(=O)CSc1nnc(CCc2ccccc2)n1-c1ccccc1, the B-score is reported as 0.762 (inactive). CCOC(=O)C1CCc2nc3ccccc3c(=O)n21 (stereo unspecified) was tested, and the B-score was -0.327 (inactive). COc1ccc(C2CC(c3ccc(C)cc3)Nc3ncnn32)cc1 (stereo unspecified) was tested, and the B-score was 0.317 (inactive). For COc1cc(C(O)c2nc3ccccc3n2C)cc(OC)c1OC (stereo unspecified), the B-score was -0.575 (inactive). For CCOc1cccc(-n2nnnc2-c2ccc(OC)cc2)c1, the B-score was 4.33 (active). O=C(CSc1ncccn1)NCCc1ccccc1 was tested, and the B-score was 0.879 (inactive). In the case of Oc1ccc(Cl)cc1/C=N/c1nc2ccccc2[nH]1, the B-score is reported as 1.49 (inactive). With CCOc1ccc2[nH]c(=O)c(CN(Cc3nnnn3Cc3ccccc3)CC3CCCO3)cc2c1 (stereo unspecified) the B-score was -0.307 (inactive). C=CCSc1nc2c(c(=O)[nH]1)C(C(C)C)C(C#N)=C(N)O2 (stereo unspecified) was tested, and the B-score was 10.1 (active). CCc1nc(Nc2ccc3nccnc3c2)c2oc3ccccc3c2n1 was tested, and the B-score was -1.78 (inactive). With CC1(C)Cc2ccccc2-c2nc(CN3CCOCC3)[nH]c(=O)c21 the B-score was 11.8 (active). In the case of CC1Cc2ccccc2N1C(=O)Cn1cnc2ccccc2c1=O (stereo unspecified), the B-score is reported as -0.115 (inactive). In the case of Cc1cc(C)n(-c2ccc(Cl)c(C(=O)O)n2)n1, the B-score is reported as -0.569 (inactive). For Cc1nc2sc(C(c3ccco3)N3CCC4(CC3)OCCO4)c(O)n2n1 (stereo unspecified), the B-score was -0.00625 (inactive). For Cc1ccccc1CSCC(=O)NC(=O)NC(C)(C)C, the B-score was 0.485 (inactive). With Cc1ccc(-c2nn(-c3ccccc3)cc2CN(Cc2ccccc2)C(=O)CCC(=O)O)o1 the B-score was 13.6 (active). In the case of COCCOC(=O)C1=C(C)NC(=O)NC1c1ccc(Cl)cc1 (stereo unspecified), the B-score is reported as -0.276 (inactive). In the case of Cc1onc(-c2ccccc2)c1C(=O)N1CCOCC1, the B-score is reported as -1.43 (inactive). With NC(=O)c1ccsc1NC(=O)c1ccco1 the B-score was 0.317 (inactive). In the case of Cc1cccc(NC(=O)CSC(N)=O)c1C, the B-score is reported as -0.0507 (inactive). In the case of CC1(C)Cc2c(sc3nc4n(c(=N)c23)CCCCC4)CO1, the B-score is reported as 0.888 (inactive). c1csc(-c2nc(-c3ccncc3)no2)c1 was tested, and the B-score was 2.02 (inactive). For CCOc1cccc(NC(=O)CC#N)c1, the B-score was -0.00988 (inactive). In the case of COc1ccc(-c2nc(CS(=O)CC(=O)NCc3ccccn3)c(C)o2)cc1 (stereo unspecified), the B-score is reported as -1.3 (inactive). In the case of CC(=O)NCCc1ccc(S(=O)(=O)N(C)C2CCS(=O)(=O)C2)cc1 (stereo unspecified), the B-score is reported as 1.13 (inactive). In the case of Cc1ccc(C2c3c(oc4ccc(C)cc4c3=O)C(=O)N2CCCN2CCOCC2)cc1 (stereo unspecified), the B-score is reported as 1.68 (inactive). For CC1(C)CN=C(N2CCN(c3ncnc4sc5c(c34)CCCC5)CC2)S1, the B-score was -0.977 (inactive).
